SMILES strings stand for the structures. Records with an inconclusive call do not appear. Calls of active or inactive are those of the source. Calls follow the shape of the dose curve; as a rule, active = well fitted inhibition curve with a large enough effect in the main read-out, with a control signal flat (not every such curve was filed as active); inconclusive = small, poorly fitted or top-dose-only effect, or effect the other way, or a change in a side signal; inactive = no such curve, though single readings can be large or run the other way.

The test is described as follows: Nrf2 qHTS screen for inhibitors: Validation (AID 493153). Particulars: A549 ARE-Fluc reporter, 18-24 h; viability change: measured here: cytotoxicity max response; luciferase luminescence, at 46.1 µM (top of the series). From the text:
NIH Molecular Libraries Probe Production Network [MLPCN] NIH Chemical Genomics Center [NCGC] MLPCN Grant: R03-MH092170-01 Assay Provider: Shyam Biswal, Johns Hopkins University Assay Overview: Nrf2 is a transcription factor that maintains cellular redox homoestasis and protects cells from xenobiotics. Nrf2 binds to the antioxidant response element (ARE) to induce gene expression of a broad spectrum of genes that encode for antioxidants. […] Finding a small molecule that act as an inhibitor of Nrf2 function would represent a novel therapeutic target that could lead to improvement in survival of patients undergoing chemo- and/or radio- therapy. 1. Shibata, T., et al., Genetic Alteration of Keap1 Confers Constitutive Nrf2 Activation and Resistance to Chemotherapy in Gallbladder Cancer. Gastroenterology, 2008. 2. Sjoblom, T., et al., The consensus coding sequences of human breast and colorectal cancers. Science, 2006. 314(5797): p. 268-74.
Assay Protocol Summary: A concentration-response assay was performed with A549 ARE_Fluc cells which are suspended in 5% FBS OPTI-MEM. Five uL were dispensed into 1536-well white TC-treated plate using the Kalypsys dispenser to achieve a density of 5000 cells/well in all columns except column 1. The plate is incubated at 37deg C at 5% CO2 for 2 hours before 23 nL of compounds are added with the Kalypsys pin tool equipped with a 1,536-pin array containing 10-nL slotted pins (FP1S10, 0.457-mm diameter, 50.8 mm long; V&P Scientific). The control compounds Budesonide and Staurosporine are both added at a concentration of 2mM and Budesonide is also added as a 1:10 titration, starting at 200uM, to achieve dose-response. After an 18-24 hour incubation at 37deg C at 5% CO2, 5ul of medium is added to column 1. Afterwards 1ul of 5x of CellTiter-Fluor (Promega) is added to every well. The plate is then incubated at 37deg C at 5% CO2 for 30 minutes before they are read on the ViewLux (Perkin Elmer) for a fluorescent read Ex=405(10)/Em=525(10) for a 3 second exposure, 2x binning, and high gain. Then 3 uL of 3x BugLite is dispensed into all wells and the plate is incubated at ambient room temperature for 15 minutes. Afterwards another ViewLux read is performed using the clear filter to get a luminescent read with the settings of 40 second exposure, 2x binning, and high gain. Cytotoxicity is assessed through the first fluorescent read and then biochemical activity against Nrf2 is measured in the luminescent read.
Consider `Oc1ccc2c3c1O[C@H]1c4[nH]c5c(c4C[C@@]4(O)[C@@H](C2)N(CC2CC2)CC[C@]314)C[C@@]1(O)[C@H]2Cc3ccc(O)c4c3[C@@]1(CCN2CC1CC1)[C@H]5O4`, for which the viability change was determined as 0% and the result was inactive.

Consider `CC(C)Oc1cccnc1N(C)C1CCN(Cc2ccccc2)CC1`, for which the outcome was inactive and the viability change was 1.23%.

In the case of `NC1CC1c1ccccc1` (stereo not given), the viability change was -9.56% and the outcome was inactive.

Regarding `C[C@@H]1O[C@H](C[N+](C)(C)C)C[C@H]1O`, the viability change is -6.13% and the compound was classed as inactive.

Take `NCCc1c[nH]c2ccccc12`: the call was inactive and the viability change was -0.0651%.

As for `O=C(Cc1ccc(Cl)c(Cl)c1)N1CCCCC1CN1CCCC1` (stereo not given), the call was inactive and the viability change amounted to 7.56%.

As to `CCCN1CCC[C@H](c2cccc(O)c2)C1`, the viability change was determined as 1.24% and the compound was classed as inactive.

On to `C=CCN1CC[C@]23CCCCC2[C@H]1Cc1ccc(O)cc13` (stereo not given in full), for which the compound was classed as inactive and the viability change was -5%.

Consider `NCc1cc(=O)[nH]o1`, for which the viability change was found to be 4.87% and the compound was called inactive.

`CS(=N)(=O)CC[C@H](N)C(=O)O` (stereo not given in full): the viability change worked out at 3.11% and the compound was called inactive.

On to `O=C(O)[C@@H]1CCN1`, for which the compound was called inactive and the viability change is 8.8%.

For the compound `S=C(NC1CCCCC1)N1CCC(c2cnc[nH]2)CC1`, the compound was called inactive and the viability change was -5.13%.

As to `CC(=O)[C@H]1CCC2C3CC[C@H]4C[C@H](O)CC[C@]4(C)C3CC[C@@]21C` (stereo not given in full), the result was inactive and the viability change was -0.378%.

In the case of `Clc1cnc(Oc2ccc(Oc3ncc(Cl)cc3Cl)cc2)c(Cl)c1`, the viability change was 3.25% and the call was inactive.

As to `Cc1nccc2c1[nH]c1ccccc12`, the viability change came to 6.29% and the compound was classed as inactive.

Take `O=C1CCCN1CC#CCN1CCCC1`: the viability change turned out to be 3.92% and the outcome was inactive.

In the case of `CC[C@@H](C(N)=O)N1CCCC1=O`, the result was inactive and the viability change is 0%.

In the case of `C#CCOC(=O)C1=CCCN(C)C1`, the outcome was inactive and the viability change is -2.85%.

With `NC(=O)CN1CC(O)CC1=O` (stereo not given), the outcome was inactive and the viability change was 1.59%.

Consider `CC1=NN=C(c2ccc(N)cc2)c2cc3c(cc2C1)OCO3`, for which the viability change is -4.5% and the compound was called inactive.

For the origin of these results see PubChem BioAssay (NCATS).
